Laboratory results taken from PubChem BioAssay AID371 (SRMLSC, 2006).
Among all 3,300 compounds or so, about 280 (8.5%) were called active.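 How the source made its calls: active means mean growth inhibition over the two runs of 50% or more; inactive means mean growth inhibition under 50%.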 The entries come from a sample that favours actives as a whole.

assay: A549 NSCLC cell proliferation inhibitors – ATP luminescence, human non-small cell lung line, primary screen (AID 371); settings: at 10 µM, hits give high values;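 further: compound exposure lasted 72 h before the ATP read; 0% = untreated cell signal and 100% = no luminescence left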

Structure (SMILES)	growth inhibition
CCN(CC)CCN=C(C)c1c(O)n(-c2ccccc2OC)c(=O)[nH]c1=O	-2.11% (inactive)
COc1ccc2c(c1)c(C(=O)O)c(C)n2CC(C)C	-2.88% (inactive)
CCCCCCn1c(O)c(C=NCCCn2ccnc2)c(=O)[nH]c1=O	7.84% (inactive)
CC(=O)OC1N=C(c2ccccc2)c2ccccc2NC1=O (stereo not given)	-5.27% (inactive)
CCOC(=O)[C@]1(C#N)[C@@H]2C=CC(C(C)=O)=CN2[C@@H](C(N)=O)[C@@H]1c1ccsc1	3.86% (inactive)
Nc1ncc(P(=S)(N2CCOCC2)N2CCOCC2)s1	0.52% (inactive)
CCc1nc(N2CCNCC2)c(C#N)c2c1CSC(C)(C)C2	49.5% (inactive)
CCN(CC)c1ccc(N=Cc2c(O)n(-c3cc(OC)ccc3OC)c(=O)[nH]c2=O)cc1	26.8% (inactive)
O=c1[nH]c(=O)n(-c2cccc3ccccc23)c(O)c1C=NCCCn1ccnc1	-5.79% (inactive)
CCCCc1nc(N2CCNCC2)c(C#N)c2c1CSC(C)(C)C2	92% (active)
C=CCOC(=O)C1=C(C)OC(N)=C(C#N)C12C(=O)N(CN1CCOCC1)c1ccccc12 (stereo not given)	0.76% (inactive)
O=c1[nH]c2ccccc2n1C1CCN(CCCC(c2ccc(F)cc2)c2ccc(F)cc2)CC1	93% (active)
CN1C[C@H](CNC(=O)OCc2ccccc2)C[C@@H]2c3cccc4c3c(cn4C)C[C@H]21	94.7% (active)
CC1=NOC2(C)Nc3ncnn3C(c3ccccc3)C12 (stereo not given)	6.33% (inactive)
CC1(C)CC(n2[nH]c(=O)c3c2NC(=O)CSC3c2ccccc2)CCO1 (stereo not given)	3.92% (inactive)
COC(=O)C(O)(c1c[nH]c2ccccc12)C(F)(F)F (stereo not given)	0.63% (inactive)
O=c1[nH]c2ccccc2n1CCCN1CCC(n2c(=O)[nH]c3cc(Cl)ccc32)CC1	6% (inactive)
CC[C@@H](CO)NC(=O)[C@@H]1C=C2c3cccc4c3c(cn4C)C[C@H]2N(C)C1	4.84% (inactive)
O=C(CN1CCN(CCO)CC1)Nc1ccc(Cl)cc1C(=O)c1ccccc1	13.2% (inactive)
COc1cccc(-n2c(O)c(C=NCCN3CCOCC3)c(=O)[nH]c2=O)c1	-0.53% (inactive)
